From the supplement of paper PMC10849652
About 7,900 targets were measured; listed, in parts, are those with a hit and a random draw of the rest. About 0.6% of all pairs of compound and target were hits. Unmarked numbers belong to inactive results.

Columns and labels:
Test in all cases: log2 fold change, soluble protein after heating vs DMSO (PISA); higher = thermal stabilisation; K562 cells, 10 uM, 30 min; active = over 0.2 and 3.5 SD of the protein, either way, in both replicates (recomputed)
[1] = compound: CN1CCN(CCOc2cc(OC3CCOCC3)c3c(Nc4c(Cl)ccc5c4OCO5)ncnc3c2)CC1 [saracatinib]
Outline: (§1)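 For each measurement, 10 μM compound was applied for 30 min to K562 cells at 2×10^6 cells/mL. Aliquots were heated for 3 min across 48°C-58°C, pooled, and extracted in PBS with 0.5% NP-40 at 4°C; the supernatant after 21,000xg for 90 min was soluble protein. This was quantified by TMTpro 16plex LC-MS/MS with channel sums equalised, and thermal stability was reported relative to control samples from duplicates, on a log2 fold-change scale.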

[2] = compound: CN1CCN(c2nc(C3=C(c4c[nH]c5ccccc45)C(=O)NC3=O)c3ccccc3n2)CC1 [sotrastaurin]
Outline: as §1

[3] = compound: CN1CCc2c(c3ccccc3n2Cc2ccc(C(=O)NO)cc2)C1 [Tubastatin A]
Outline: as §1

[4] = compound: CNC(=O)C1=CC=CC=C1NC2=NC(=NC=C2Cl)NC3=C(C=C(C=C3)N4CCOCC4)OC
Outline: as §1

[5] = compound: CNC(=O)c1ccc(Nc2ncc(C(F)(F)F)c(NCc3nccnc3N(C)S(C)(=O)=O)n2)cc1 [defactinib]
Outline: as §1

[6] = compound: CNCc1ccc(-c2[nH]c3cc(F)cc4c3c2CCNC4=O)cc1 [rucaparib]
Outline: as §1

[7] = compound: CNc1nc(-c2ccc3c(N)n[nH]c3c2)cc(N2C[C@@H](C(=O)NC3CCCCC3)CC[C@H]2C)n1
Outline: as §1

[8] = compound: COC(=O)N[C@@H](C)CNc1nccc(-c2cn(C(C)C)nc2-c2cc(Cl)cc(NS(C)(=O)=O)c2F)n1 [encorafenib]
Outline: as §1

[9] = compound: COC(=O)[C@H](CCSC)NC(=O)C1=C(C=C(C=C1)NC[C@H](CS)N)C2=CC=CC=C2
Outline: as §1

[10] = compound: COC1=CC=C(C=C1)CN2C=CC3=C2C=C(C=C3)C(=O)NO
Outline: as §1

[11] = compound: CON(C)C(=O)N1N=C(c2cc(F)ccc2F)S[C@@]1(CCCN)c1ccccc1 [filanesib]
Outline: as §1

[12] = compound: CO[C@H]1C[C@@H]2CC[C@@H](C)[C@@](O)(O2)C(=O)C(=O)N2CCCC[C@H]2C(=O)O[C@H]([C@H](C)C[C@@H]2CC[C@H](n3cnnn3)[C@H](OC)C2)CC(=O)[C@H](C)/C=C(\C)[C@@H](O)[C@@H](OC)C(=O)[C@H](C)C[C@H](C)/C=C/C=C/C=C/1C [zotarolimus]
Outline: as §1

[13] = compound: COc1cc(C(=O)O)ccc1NC(=O)[C@@H]1N[C@@H](CC(C)(C)C)[C@](C#N)(c2ccc(Cl)cc2F)[C@H]1c1cccc(Cl)c1F [idasanutlin]
Outline: as §1

[14] = compound: COc1cc(Nc2ncc3c(n2)-c2ccc(Cl)cc2C(c2c(F)cccc2OC)=NC3)ccc1C(=O)O [alisertib]
Outline: as §1

[15] = compound: COc1cc2nc(-c3cc(F)ccc3O)nc(N[C@@H]3CNC[C@H]3C(C)(C)O)c2cc1OC
Outline: as §1

[16] = compound: COc1cc2ncnc(Nc3ccc(F)c(Cl)c3)c2cc1OCCCN1CCOCC1 [gefitinib]
Outline: as §1

[17] = compound: COc1cccc2cc(-c3nc([C@H]4CC[C@H](C(=O)O)CC4)n4ncnc(N)c34)[nH]c12
Outline: as §1

[18] = compound: CS(=O)(=O)CCNCc1ccc(-c2ccc3ncnc(Nc4ccc(OCc5cccc(F)c5)c(Cl)c4)c3c2)o1 [lapatinib]
Outline: as §1

[19] = compound: CS(=O)(=O)N1CCN(Cc2cc3nc(-c4cccc5[nH]ncc45)nc(N4CCOCC4)c3s2)CC1 [pictilisib]
Outline: as §1

[20] = compound: CN1CC[C@H](c2c(O)cc(O)c3c(=O)cc(-c4ccccc4Cl)oc23)[C@H](O)C1 [alvocidib]
Outline: as §1

UniProt Q9BWG4, sequence (Q9BWG4 whole entry, looked up): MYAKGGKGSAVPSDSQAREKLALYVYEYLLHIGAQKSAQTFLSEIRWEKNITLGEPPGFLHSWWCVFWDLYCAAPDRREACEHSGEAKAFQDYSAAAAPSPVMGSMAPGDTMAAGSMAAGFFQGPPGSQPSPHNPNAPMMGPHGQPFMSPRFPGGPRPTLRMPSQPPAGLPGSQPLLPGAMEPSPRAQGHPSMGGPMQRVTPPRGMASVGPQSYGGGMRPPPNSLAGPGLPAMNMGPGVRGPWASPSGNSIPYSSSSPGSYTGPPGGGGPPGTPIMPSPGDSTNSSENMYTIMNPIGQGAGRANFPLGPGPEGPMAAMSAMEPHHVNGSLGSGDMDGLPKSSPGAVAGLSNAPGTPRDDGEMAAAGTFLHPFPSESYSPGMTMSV
UniProt Q92581, sequence (Q92581 whole entry, looked up): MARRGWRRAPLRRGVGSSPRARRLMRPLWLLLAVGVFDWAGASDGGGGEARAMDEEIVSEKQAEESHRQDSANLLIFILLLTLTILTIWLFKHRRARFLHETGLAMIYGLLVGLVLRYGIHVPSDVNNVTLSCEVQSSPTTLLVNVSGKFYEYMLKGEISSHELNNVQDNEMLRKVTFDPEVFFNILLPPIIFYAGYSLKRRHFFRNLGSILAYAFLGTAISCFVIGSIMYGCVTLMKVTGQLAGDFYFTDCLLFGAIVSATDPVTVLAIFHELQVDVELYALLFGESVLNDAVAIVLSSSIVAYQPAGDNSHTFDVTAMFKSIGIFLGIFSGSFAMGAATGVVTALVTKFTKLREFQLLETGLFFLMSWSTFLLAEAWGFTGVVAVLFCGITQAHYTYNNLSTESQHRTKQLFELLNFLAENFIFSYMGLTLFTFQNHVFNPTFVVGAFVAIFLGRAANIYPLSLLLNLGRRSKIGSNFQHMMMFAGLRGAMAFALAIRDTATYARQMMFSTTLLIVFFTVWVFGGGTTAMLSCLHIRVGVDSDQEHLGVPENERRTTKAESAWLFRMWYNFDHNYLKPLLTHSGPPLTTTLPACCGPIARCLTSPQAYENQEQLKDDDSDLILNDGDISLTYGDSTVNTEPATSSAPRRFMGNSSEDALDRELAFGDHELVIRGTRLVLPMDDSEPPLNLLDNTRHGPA
UniProt O60271, sequence (O60271 whole entry, looked up): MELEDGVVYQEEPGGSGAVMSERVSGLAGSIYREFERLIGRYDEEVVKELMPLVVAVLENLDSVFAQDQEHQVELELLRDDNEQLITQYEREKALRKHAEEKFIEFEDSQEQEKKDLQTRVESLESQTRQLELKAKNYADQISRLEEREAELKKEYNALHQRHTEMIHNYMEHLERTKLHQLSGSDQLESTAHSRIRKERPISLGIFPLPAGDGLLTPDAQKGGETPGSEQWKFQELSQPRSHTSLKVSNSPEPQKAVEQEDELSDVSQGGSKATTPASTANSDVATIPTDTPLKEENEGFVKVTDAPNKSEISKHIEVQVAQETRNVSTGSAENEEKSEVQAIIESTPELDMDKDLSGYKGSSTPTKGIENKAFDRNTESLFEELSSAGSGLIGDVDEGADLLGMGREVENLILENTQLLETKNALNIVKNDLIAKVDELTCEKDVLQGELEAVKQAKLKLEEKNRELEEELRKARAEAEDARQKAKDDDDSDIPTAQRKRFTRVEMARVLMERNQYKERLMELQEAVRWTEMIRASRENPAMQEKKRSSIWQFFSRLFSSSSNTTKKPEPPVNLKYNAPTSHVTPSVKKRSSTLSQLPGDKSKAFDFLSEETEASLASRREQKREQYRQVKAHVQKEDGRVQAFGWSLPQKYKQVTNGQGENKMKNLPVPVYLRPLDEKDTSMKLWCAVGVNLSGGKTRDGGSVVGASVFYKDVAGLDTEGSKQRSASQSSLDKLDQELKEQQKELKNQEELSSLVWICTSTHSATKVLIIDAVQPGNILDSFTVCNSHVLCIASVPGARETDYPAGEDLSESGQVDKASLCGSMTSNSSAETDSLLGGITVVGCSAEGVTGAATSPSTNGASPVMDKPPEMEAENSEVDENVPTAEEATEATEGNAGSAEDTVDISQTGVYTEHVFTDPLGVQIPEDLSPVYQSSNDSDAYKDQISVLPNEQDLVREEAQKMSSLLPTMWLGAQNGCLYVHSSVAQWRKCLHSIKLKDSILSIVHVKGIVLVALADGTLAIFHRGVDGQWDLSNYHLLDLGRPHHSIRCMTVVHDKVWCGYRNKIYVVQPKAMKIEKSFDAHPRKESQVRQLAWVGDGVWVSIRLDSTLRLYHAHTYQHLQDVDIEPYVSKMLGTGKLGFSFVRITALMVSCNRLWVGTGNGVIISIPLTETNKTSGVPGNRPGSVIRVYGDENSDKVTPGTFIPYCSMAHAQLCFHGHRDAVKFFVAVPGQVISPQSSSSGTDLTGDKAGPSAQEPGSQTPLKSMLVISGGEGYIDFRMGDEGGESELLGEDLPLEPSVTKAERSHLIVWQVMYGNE
UniProt Q9UHD2, sequence (Q9UHD2 whole entry, looked up): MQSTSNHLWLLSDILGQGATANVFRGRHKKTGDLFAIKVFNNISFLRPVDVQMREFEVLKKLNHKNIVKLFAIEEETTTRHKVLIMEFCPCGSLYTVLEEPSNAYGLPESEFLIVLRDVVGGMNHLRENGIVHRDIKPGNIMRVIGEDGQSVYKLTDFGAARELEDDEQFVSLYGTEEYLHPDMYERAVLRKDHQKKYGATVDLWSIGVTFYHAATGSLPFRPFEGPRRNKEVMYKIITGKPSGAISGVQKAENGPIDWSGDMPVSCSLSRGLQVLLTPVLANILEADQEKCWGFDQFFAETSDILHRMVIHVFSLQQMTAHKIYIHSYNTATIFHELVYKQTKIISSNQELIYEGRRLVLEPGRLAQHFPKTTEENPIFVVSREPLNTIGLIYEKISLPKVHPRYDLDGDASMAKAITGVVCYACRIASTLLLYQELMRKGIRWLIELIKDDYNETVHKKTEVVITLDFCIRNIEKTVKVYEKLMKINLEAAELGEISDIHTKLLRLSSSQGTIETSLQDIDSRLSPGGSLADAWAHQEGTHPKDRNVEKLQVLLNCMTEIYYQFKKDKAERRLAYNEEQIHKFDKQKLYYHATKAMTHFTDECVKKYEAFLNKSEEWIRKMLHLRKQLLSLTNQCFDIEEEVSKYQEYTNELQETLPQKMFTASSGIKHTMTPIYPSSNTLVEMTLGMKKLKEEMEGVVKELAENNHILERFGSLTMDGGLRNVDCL
UniProt P12931, sequence (P12931 whole entry, looked up): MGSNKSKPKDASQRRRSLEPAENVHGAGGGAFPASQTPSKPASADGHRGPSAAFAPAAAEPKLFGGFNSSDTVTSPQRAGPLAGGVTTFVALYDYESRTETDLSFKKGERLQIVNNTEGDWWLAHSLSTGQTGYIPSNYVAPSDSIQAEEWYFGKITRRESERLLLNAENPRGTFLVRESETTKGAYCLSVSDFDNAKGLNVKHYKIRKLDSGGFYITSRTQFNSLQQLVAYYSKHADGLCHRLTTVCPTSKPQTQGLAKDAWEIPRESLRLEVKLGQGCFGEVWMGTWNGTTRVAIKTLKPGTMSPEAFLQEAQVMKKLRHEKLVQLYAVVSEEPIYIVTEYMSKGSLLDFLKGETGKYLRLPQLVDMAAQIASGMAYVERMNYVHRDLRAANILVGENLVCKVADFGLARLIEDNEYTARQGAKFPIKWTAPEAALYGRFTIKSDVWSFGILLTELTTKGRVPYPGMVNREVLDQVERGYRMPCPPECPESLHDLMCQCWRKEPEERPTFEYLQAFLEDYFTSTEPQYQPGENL
UniProt O76062, sequence (O76062 whole entry, looked up): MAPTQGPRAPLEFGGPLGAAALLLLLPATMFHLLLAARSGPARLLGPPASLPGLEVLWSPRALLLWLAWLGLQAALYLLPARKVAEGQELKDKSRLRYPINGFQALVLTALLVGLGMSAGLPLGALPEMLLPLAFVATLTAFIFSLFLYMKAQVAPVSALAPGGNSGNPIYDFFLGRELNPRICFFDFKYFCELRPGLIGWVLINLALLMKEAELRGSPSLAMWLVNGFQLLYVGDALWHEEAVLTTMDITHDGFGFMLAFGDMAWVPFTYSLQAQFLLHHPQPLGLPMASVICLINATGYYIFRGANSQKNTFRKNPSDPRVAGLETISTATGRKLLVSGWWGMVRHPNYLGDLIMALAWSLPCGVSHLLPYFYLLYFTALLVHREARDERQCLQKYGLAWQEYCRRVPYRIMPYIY
UniProt Q9NVC3, sequence (Q9NVC3 whole entry, looked up): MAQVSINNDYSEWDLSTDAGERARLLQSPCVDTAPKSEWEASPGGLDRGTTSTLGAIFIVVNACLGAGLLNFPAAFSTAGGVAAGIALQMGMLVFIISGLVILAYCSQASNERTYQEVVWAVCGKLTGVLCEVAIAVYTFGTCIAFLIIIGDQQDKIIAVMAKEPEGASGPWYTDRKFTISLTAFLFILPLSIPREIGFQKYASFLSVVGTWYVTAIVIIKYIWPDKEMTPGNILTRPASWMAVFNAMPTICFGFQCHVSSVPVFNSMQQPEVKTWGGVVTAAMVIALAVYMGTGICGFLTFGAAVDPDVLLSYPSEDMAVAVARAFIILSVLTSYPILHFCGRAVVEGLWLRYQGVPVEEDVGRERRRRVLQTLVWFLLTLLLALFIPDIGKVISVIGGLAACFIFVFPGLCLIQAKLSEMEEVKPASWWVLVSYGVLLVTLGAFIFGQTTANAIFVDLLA
UniProt P20226, sequence (P20226 whole entry, looked up): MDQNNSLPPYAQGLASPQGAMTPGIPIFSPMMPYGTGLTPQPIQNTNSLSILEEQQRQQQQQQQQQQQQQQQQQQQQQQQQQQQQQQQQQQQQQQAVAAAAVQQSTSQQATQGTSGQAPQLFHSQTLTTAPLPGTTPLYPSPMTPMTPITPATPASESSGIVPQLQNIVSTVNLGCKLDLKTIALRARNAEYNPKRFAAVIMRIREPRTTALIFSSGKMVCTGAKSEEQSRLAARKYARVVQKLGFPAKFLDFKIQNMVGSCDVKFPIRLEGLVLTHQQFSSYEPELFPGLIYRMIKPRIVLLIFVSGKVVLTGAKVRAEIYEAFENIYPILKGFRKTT

Row | Target | log2 fold change [1] | log2 fold change [2] | log2 fold change [3] | log2 fold change [4] | log2 fold change [5] | log2 fold change [6] | log2 fold change [7] | log2 fold change [8] | log2 fold change [9] | log2 fold change [10] | log2 fold change [11] | log2 fold change [12] | log2 fold change [13] | log2 fold change [14] | log2 fold change [15] | log2 fold change [16] | log2 fold change [17] | log2 fold change [18] | log2 fold change [19] | log2 fold change [20]
1 | TBK1 (UniProt Q9UHD2) | -0.026 | -0.063 | -0.014 | 0.536 (active) | 0.079 | 0.106 | -0.013 | 0.049 | 0.001 | -0.06 | 0.05 | -0.037 | 0.046 | 0.064 | 0.087 | -0.098 | 0.08 | -0.018 | 0.009 | 
2 | TM7SF2 (UniProt O76062) | 0.069 | -0.142 |  | -0.043 | -0.006 |  | 0.018 |  | -0.096 |  | -0.142 | -0.018 |  |  | -0.143 | 0.059 |  | 0 |  | -0.048
3 | SSBP4 (UniProt Q9BWG4) | 0.409 (active) | 0 | 0.038 | -0.184 |  | 0.022 | 0.031 | -0.18 |  | -0.065 | -0.601 |  | 0.122 | 0.018 | 0.076 | -0.001 | 0.029 | -0.145 | 0.117 | 
4 | SPAG9 isoform 4 (UniProt O60271) |  | -0.171 | -0.103 | 0.081 | 0.018 | 0.113 |  | 0.022 | 0.088 | -0.02 | 0.078 | -0.076 | -0.006 | 0.062 |  | -0.007 | -0.112 |  |  | 0.037
5 | SLC38A7 (UniProt Q9NVC3) |  | 0.152 | -0.177 | -0.052 | -0.126 | 0.004 |  | 0.016 | -0.261 | -0.042 | -0.098 | 0.095 | -0.077 | -0.136 | 0.01 | 0.035 | 0.069 | -0.057 | 0.022 | -0.137
6 | SRXN1 (UniProt Q9BYN0) |  | 0.019 | 0.209 |  | -0.283 | 0.111 |  | -0.008 | 0.022 | 0.406 | 0.076 | 0.022 | -0.028 | 0.098 | -0.036 | 0.012 | 0.001 | 0.151 | -0.562 (active) | 0.015
7 | TBP (UniProt P20226) | 0.316 |  | -0.014 |  | -0.003 | 0.088 | -0.158 | 0.019 | -0.071 | -0.014 |  | -0.1 | -0.076 | 0.148 | 0.072 | 0.044 | 0.081 | 0.023 |  | 0.119
8 | THAP9 (UniProt Q9H5L6) | 0.039 |  |  |  |  |  | 0.186 |  |  | 0.434 |  | -0.139 | 0.008 | -0.068 |  | -0.142 | 0.011 |  |  | -0.087
9 | SUPT5H isoform 2 (UniProt O00267) |  |  |  |  | -0.005 |  |  |  | -0.058 |  |  |  |  |  |  |  |  |  |  | 
10 | TK1 (UniProt K7ERV3) | 0.037 | 0.011 | -0.013 |  | 0 |  | -0.058 |  | -0.003 |  | 0.005 | -0.034 | -0.075 | 0.121 | -0.107 | 0.026 | 0 | -0.107 | 0.102 | -0.009
11 | SLC9A6 isoform 3 (UniProt Q92581) | 0.128 |  | 0.04 | 0.104 |  | 0.165 | -0.107 | -0.162 |  |  |  | -0.051 | 0.098 |  | 0.055 |  |  | -0.072 |  | -0.044
12 | SMARCA4 (UniProt P51532) | -0.303 | -0.086 |  | -0.17 | 0.134 | 0.099 | -0.091 | 0.049 | 0.022 | -0.101 | 0.124 | 0.09 | 0.15 | -0.086 | 0.273 |  | -0.038 | -0.544 (active) | 0.025 | -0.068
13 | SRC isoform 2 (UniProt P12931) |  | -0.167 | -0.108 | -0.069 | -0.077 | -0.343 | 0.007 | 0.082 | 0.188 | 0.197 | 0.229 | -0.123 | 0.119 | 0.01 | 0.017 |  | 0.219 | 0.088 | 0.113 | -0.061
14 | TCOF1 isoform 3 (UniProt Q13428) |  | 0.326 | 0.054 | -0.007 |  | -0.065 |  | -0.084 |  |  | -0.152 |  |  |  |  |  |  |  | 0.188 | 
15 | SPIN4 (UniProt Q56A73) |  |  |  | -0.199 |  |  |  |  |  | -1.43 (active) |  |  |  |  |  |  |  |  |  | 
16 | TC2N (UniProt Q8N9U0) | -0.215 |  | 0.308 |  | -0.341 |  | -0.064 |  | -0.096 |  |  |  | -0.003 | 0.012 |  | -0.066 | 0.127 |  |  | 
17 | SSBP4 (UniProt U3KPY3) |  |  |  |  | -0.189 |  |  |  | -0.121 |  |  |  |  | 0.023 |  |  | 0.212 |  |  | 
18 | TCOF1 isoform 6 (UniProt Q13428) |  | -0.094 | -0.103 | -0.149 | 0.027 | -0.022 |  | 0.162 | -0.053 | -0.318 | -0.087 | -0.062 |  | -0.263 |  | 0.028 | -0.105 |  |  | 0.104
19 | TDP1 (UniProt Q9NUW8) |  |  |  | -0.041 |  |  |  |  |  |  |  | -0.015 |  |  |  |  |  |  |  | -0.028
